According to PubChem BioAssay (NCATS):
Several values for one entry are separate records, joined by “and”; a condition that tells them apart may be missing. Identical values can stand only once. Results filed as inconclusive are left out. Unmarked numbers belong to inactive results. Activity calls are given as the source filed them. Calls come from the whole dose curve; as a rule, active = well fitted activation curve with a large enough effect; inconclusive = small, poorly fitted or top-dose-only effect; inactive = no such curve, though single readings can be large or run the other way.

Each molecule was assayed against Cellular tumor antigen p53 (Homo sapiens) (UniProt P04637) (assay: Primary qHTS for small molecule compounds that upregulate eGFP-tagged delta133p53alpha (in N-terminal) cells. (AID 2060322; note: nearly all actives have a fitted effect of over 75% in size;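 for activation: cells pre-induced with doxycycline then dosed without doxycycline; series mostly up to about 56 µM; 0% = DMSO vehicle and 100% = reference activator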)). Settings: NCI-H358 eGFP-delta133p53alpha fluorescence, 24 h; activation: hits give high values.
Chain of Cellular tumor antigen p53 (Homo sapiens) (P04637 whole entry, looked up): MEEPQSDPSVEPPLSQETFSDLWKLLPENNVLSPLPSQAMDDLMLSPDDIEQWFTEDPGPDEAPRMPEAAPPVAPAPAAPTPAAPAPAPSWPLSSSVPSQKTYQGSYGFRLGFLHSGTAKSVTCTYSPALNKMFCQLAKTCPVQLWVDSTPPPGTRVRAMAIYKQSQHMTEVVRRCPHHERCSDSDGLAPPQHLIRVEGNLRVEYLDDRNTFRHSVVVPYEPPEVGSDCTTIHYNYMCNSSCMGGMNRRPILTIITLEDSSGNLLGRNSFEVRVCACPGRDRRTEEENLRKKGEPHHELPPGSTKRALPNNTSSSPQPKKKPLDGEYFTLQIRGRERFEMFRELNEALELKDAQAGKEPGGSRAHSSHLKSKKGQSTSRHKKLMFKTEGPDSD
In short: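 NCI-H358 cells pre-induced 24 h with 10 ng/ml doxycycline for eGFP-delta133p53alpha, plated dox-free and exposed 24 h at 37C to titrated compounds. Fixed, Hoechst-stained; gated GFP peak intensity by laser scanning cytometry, normalized to DMSO (0%) and 57.5 uM 5-azacytidine (100%).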
Potency is the fitted concentration of half-maximal effect.

Question: With CC(=O)OC[C@]12[C@@H](OC(=O)c3ccoc3)C[C@@H]3[C@@H](OC(C)=O)[C@]1(OC3(C)C)[C@@](C)(O)C[C@H](OC(=O)c1ccoc1)[C@@H]2OC(=O)c1ccoc1 as the molecule, how does the activation read?
Answer: The activation was -9.16%.

Question: How did the Potency turn out when CO[C@H]1/C=C/C=C/C=C/C[C@H](OC(=O)[C@@H](C)NC(=O)C2CCCCC2)[C@H](C)[C@@H](O)/C(C)=C/CCc2cc(O)cc(c2)NC(=O)C1 was run?
Answer: Its Potency is 2810 nM (active).

Question: For CC1CCC2(OC1)OC1CC3C4CC=C5CC(O)CC(O[C@@H]6OC[C@@H](O)[C@H](O)[C@H]6O)C5(C)C4CCC3(C)C1(O)C2C (stereo partly specified), which activation is on record?
Answer: The activation was 16.8%.

Question: How did the activation turn out when CC1CC(O)C2(C)C(C(=O)O)=CCCC2C1(C)CCc1ccoc1 (stereo unspecified) was run?
Answer: Its activation is 8.93%.

Question: How did the activation turn out when Clc1ccc(Nc2nc3ccccc3c3nc(C4CCCCC4)[nH]c23)cc1Cl was run?
Answer: The activation was 22%.

Question: With COc1ccc(C2(O)CCC(N3CC[C@@H](NC(=O)CNC(=O)c4cccc(C(F)(F)F)c4)C3)CC2)cn1 (stereo partly specified) as the molecule, how does the activation read?
Answer: The activation was 19.6%.

Question: How did the activation turn out when Cc1nc2ccc(Oc3ccc(F)cc3)cc2c(=O)n1C[C@H]1CCCN(C(C)C)C1 was run?
Answer: The activation was -12.4%.

Question: For CC(=O)O[C@H]1CC(C)(C)CC2[C@@]13[C@H](O)C[C@]1(C)[C@@]2(CCC2[C@@]4(C)CC[C@H](O[C@@H]5OC[C@H](O[C@@H]6O[C@H](CO)[C@@H](O)[C@H](O)[C@H]6O[C@@H]6OC[C@@H](O)[C@H](O)[C@H]6O)[C@H](O)[C@H]5O[C@@H]5O[C@H](CO)[C@@H](O)[C@H](O)[C@H]5O)C(C)(C)C4CC[C@]21C)O[C@@H]3O (stereo partly specified), which activation is on record?
Answer: The activation was -7.63%.

Question: For CCC(C)C(=O)O[C@@H]1[C@@H](O)[C@@H](O[C@H]2O[C@H](CO)[C@@H](O)[C@H](O)[C@H]2O)O[C@H](CO)[C@H]1O (stereo partly specified), which activation is on record?
Answer: The activation was -2.29%.

Question: For CO[C@H]1C[C@@H]2CC[C@@H](C)[C@@](O)(O2)C(=O)C(=O)N2CCCC[C@H]2C(=O)O[C@H]([C@H](C)C[C@H]2CC[C@@H](OP(C)(C)=O)[C@H](OC)C2)CC(=O)[C@H](C)/C=C(\C)[C@@H](O)[C@@H](OC)C(=O)[C@H](C)C[C@H](C)/C=C/C=C/C=C/1C, which activation is on record?
Answer: The activation was 11%.

Question: OC(CN1CCN(c2cccc(Cl)c2)CC1)C(c1ccccc1)c1ccccc1 (stereo unspecified) was tested. Which activation did it give?
Answer: The activation was -15.1% and 17%.

Question: How did the activation turn out when CSCC1OC(n2cnc3c(=O)[nH]cnc32)C(O)C1O (stereo unspecified) was run?
Answer: Its activation is -8.4%.

Question: With C[N+]1(C)[C@@H]2CC[C@H]1CC(OC(=O)C(O)c1ccccc1)C2 (stereo partly specified) as the molecule, how does the activation read?
Answer: The activation was 13.7%.

Question: For CC1OC(O[C@@H]2[C@@H](O)[C@H](OC(=O)[C@]34CCC(C)(C)C[C@H]3C3=CCC5[C@@]6(C)CC[C@H](O[C@@H]7O[C@H](C(=O)O)[C@@H](O)[C@H](O[C@@H]8OC[C@@H](O)[C@H](O)[C@H]8O)[C@H]7O[C@@H]7O[C@H](CO)[C@H](O)[C@H](O)[C@H]7O)[C@@](C)(C=O)C6CC[C@@]5(C)[C@]3(C)C[C@H]4O)O[C@H](C)[C@@H]2OC2OC(C)C(OC3OCC(O)C(O)C3O)C(O)C2O)C(O)C(O)C1O (stereo partly specified), which activation is on record?
Answer: Its activation is -3.57%.

Question: Which activation does the source give for CC1CCCCN1S(=O)(=O)c1ccc(N2CCCC2=O)cc1 (stereo unspecified) here?
Answer: Its activation is 2.86%.

Question: For C=CC(C)(O)CC/C=C(\C)C(=O)OCC1OC(OC2CCC3(C)C(CCC4(C)C3CC=C3C5CC(C)(C)C(O)CC5(C(=O)O)CCC34C)C2(C)C)C(O)C(OC2OC(CO)C(O)C(OC3OC(CO)C(O)C(OC4OC(COC5OC(CO)C(O)C(O)C5O)C(O)C(O)C4O)C3O)C2O)C1O (stereo unspecified), which activation is on record?
Answer: The activation was 9.92%.

Question: Which activation does the source give for C=C1[C@@H]2CC[C@@]3(C)[C@H](c4ccoc4)OC(=O)C[C@]13O[C@H]1CC(=O)C(C)(C)[C@H](CC(=O)OC)[C@]12C here?
Answer: The activation was -26.7%.

Question: For CC(C)[C@@](O)(c1ccc2cc(OC(F)F)c(OC(F)F)cc2c1)c1cn[nH]n1, which activation is on record?
Answer: The activation was -0.333%.

Question: How did the activation turn out when CC(=O)OC1CC2(C)C(CCC(C)C23Cc2c(O)cc4c(c2O3)CNC4=O)C(C)(C)C1O (stereo unspecified) was run?
Answer: Its activation is 9.92%.

Question: C=C1CC/C=C(/C(=O)O)CCC2C1CC2(C)C (stereo unspecified) was tested. Which activation did it give?
Answer: The activation was -4.58%.

Question: How did the activation turn out when CC(C)=CCC[C@](C)(O[C@@H]1O[C@H](CO[C@@H]2O[C@H](CO)[C@@H](O)[C@H](O)[C@H]2O)[C@@H](O)[C@H](O)[C@H]1O)C1CC[C@]2(C)[C@@H]1[C@H](O)CC1[C@@]3(C)CC[C@H](O[C@@H]4O[C@H](CO)[C@@H](O)[C@H](O)[C@H]4O[C@@H]4O[C@H](CO)[C@@H](O)[C@H](O)[C@H]4O)C(C)(C)[C@@H]3CC[C@]12C (stereo partly specified) was run?
Answer: Its activation is -6.25%.
